{
  "source": "PubChem BioAssay (Tox21)",
  "note": "Activity calls are given as the source filed them. Calls follow the shape of the dose curve; as a rule, active = well fitted activation curve with a large enough effect in the repeat runs; inconclusive = weak or mixed curves; inactive = flat fitted curve, though single readings scatter.",
  "data": [
    {"experiment": "Caspase-3/7 induction in CHO-K1 cells by small molecules, qHTS assay (AID 1346980); also: nearly all actives have a fitted effect of over 15% in size", "details": "CHO-K1 caspase-3/7 induction, Caspase-Glo luminescence, 17 h; series mostly up to 92.4 µM", "description": "National Center for Advancing Translational Sciences [NCATS]\nNIH Chemical Genomics Center [NCGC]\nU.S. Environmental Protection Agency [EPA]\nNational Institutes of Environmental Health Sciences [NIEHS]\nNational Toxicology Program [NTP]\nApoptosis is a process of programmed cell death and plays a central role in the development of multicellular organisms. It is a highly regulated process and induces cell death by activating caspases, which are the members of cysteine aspartic acid-specific protease (caspase) family. Caspases involved in apoptosis are classified by their mechanism of action as initiator caspases (caspase-2, -8, -9 and -10) and executioner caspases (caspase-3, -6, and -7). Inhibition of apoptosis results in number of cancers, autoimmune diseases, inflammatory diseases and viral infection. To identify small molecule compounds that induce apoptosis, a homogeneous, luminescent Caspase-Glo 3/7 assay was used. Wild type CHO-K1 cells were used to screen Tox21 libraries for identifying caspase-3/7 activity inducers.\nCHO-K1 cells were dispensed at 1,500 per well in 5uL of culture medium into white solid bottom 1536-well plates (Corning Life Sciences, Corning, NY) using a Multidrop Combi (Thermo Scientific, Waltham, MA) dispenser. The assay plates were incubated at 37 C and 5% CO2 for 5hr, and then 23nL of compounds dissolved in DMSO and positive control were transferred using a Pintool station (Wako, San Diego, CA). The assay plates were incubated at 37C and 5% CO2 for 17hr. For caspase-3/7 activity read, 4uL of Caspase-Glo 3/7 reagent (Promega Corporation, Madison, WI) was added to each well of the assay plates using Flying Reagent Dispenser (FRD, Aurora Discovery, San Diego, CA) and incubated the assay plates at room temperature for 30min. The luminescence signal was quantified using a ViewLux plate reader (Perkin Elmer, Shelton, CT).", "values": [
      {"smiles": "C=C(C)[C@H]1CC=C(C)CC1", "outcome": "inactive"},
      {"smiles": "CCCCNc1ccccc1", "outcome": "inactive"},
      {"smiles": "CCCCCCCCCCCCCCCCCC(=O)OCCCCCCCCCCCCCC(C)C", "outcome": "inactive"},
      {"smiles": "CCC(C(=O)NC(N)=O)c1ccccc1", "note": "(stereo not given)", "outcome": "inactive"},
      {"smiles": "NS(=O)(=O)c1cc(C2(O)NC(=O)c3ccccc32)ccc1Cl", "note": "(stereo not given)", "outcome": "inactive"},
      {"smiles": "CCn1c(=O)c2c(nc(/C=C/c3ccc(OC)c(OC)c3)n2C)n(CC)c1=O", "outcome": "inactive"},
      {"smiles": "CCCCCCCCCCC1CO1", "note": "(stereo not given)", "outcome": "inactive"},
      {"smiles": "CC1CCN(CCCC(=O)c2ccc(F)cc2)CC1", "outcome": "inactive"},
      {"smiles": "O=C1C(CCS(=O)c2ccccc2)C(=O)N(c2ccccc2)N1c1ccccc1", "note": "(stereo not given)", "outcome": "inactive"},
      {"smiles": "NS(=O)(=O)c1cc2c(cc1C(F)(F)F)NC(Cc1ccccc1)NS2(=O)=O", "note": "(stereo not given)", "outcome": "inactive"},
      {"smiles": "Nc1ncnc2c1ncn2Cc1c(F)cccc1Cl", "outcome": "inactive"},
      {"smiles": "CCCCCCCCCCCCCCCCCCOCC(O)CO", "note": "(stereo not given)", "outcome": "inactive"},
      {"smiles": "COc1cccc(OC)c1", "outcome": "inactive"},
      {"smiles": "Cc1cc(C)c(NC(=O)CN(CC(=O)O)CC(=O)O)c(C)c1Br", "outcome": "inactive"},
      {"smiles": "C[N+](C)(C)CC[N+]1(C)Cc2c(Cl)c(Cl)c(Cl)c(Cl)c2C1", "outcome": "inactive"},
      {"smiles": "CCCCCCCCN(C)CCCCCCCC", "outcome": "inactive"},
      {"smiles": "CCC(=O)Nc1cccc(N)c1", "outcome": "inactive"},
      {"smiles": "O=C1CC2(CCCC2)CC(=O)N1", "outcome": "inactive"},
      {"smiles": "CC(C)CCCC(C)CCCC(C)CCCCC(C)CCCC(C)CCCC(C)C", "note": "(stereo not given)", "outcome": "inactive"},
      {"smiles": "COC(=O)CCCC(=O)O", "outcome": "inactive"},
      {"smiles": "CCC(=O)c1cccc(Cl)c1", "outcome": "inactive"},
      {"smiles": "CCOC(=O)[C@H](CCc1ccccc1)N[C@@H](C)C(=O)N1CCC[C@H]1C(=O)O", "outcome": "inactive"},
      {"smiles": "OC/C=C/c1ccccc1", "outcome": "inactive"},
      {"smiles": "NC(=O)Nc1nc2ccccc2[nH]1", "outcome": "inactive"},
      {"smiles": "Cc1cc(C)cc(OCC2CNC(=O)O2)c1", "note": "(stereo not given)", "outcome": "inactive"},
      {"smiles": "CCC(C)OC(=O)N1CCCCC1CCO", "note": "(stereo not given)", "outcome": "inactive"},
      {"smiles": "N#CC1(O)CCCCC1", "outcome": "inactive"},
      {"smiles": "CO", "outcome": "inactive"},
      {"smiles": "CC12CCC(CC1=O)C2(C)C", "note": "(stereo not given)", "outcome": "inactive"},
      {"smiles": "COc1ccc(N=[N+]([O-])c2ccc(OC)cc2)cc1", "outcome": "inactive"},
      {"smiles": "CC(C)COC(=O)c1ccccc1O", "outcome": "inactive"},
      {"smiles": "NC(=O)CCCCC1CCSS1", "note": "(stereo not given)", "outcome": "inactive"},
      {"smiles": "CCCCCCC(=O)OCC", "outcome": "inactive"},
      {"smiles": "CCN(CC)S(=O)(=O)c1ccc(C(=O)O)cc1", "outcome": "inactive"},
      {"smiles": "C=C(C)[C@@H]1CCC2=CC(=O)C[C@@H](C)[C@]2(C)C1", "outcome": "inactive"},
      {"smiles": "NC1CCN(c2cccc(Cl)n2)CC1", "outcome": "inactive"},
      {"smiles": "NS(=O)(=O)c1cc2c(cc1Cl)NC(CSCc1ccccc1)=NS2(=O)=O", "outcome": "inactive"},
      {"smiles": "CCCCCCC(CCCCCCCCCCC(=O)OCC(COC(C)=O)OC(C)=O)OC(C)=O", "note": "(stereo not given)", "outcome": "inactive"},
      {"smiles": "CCCCCN(CCCCC)C(=O)C(CCC(=O)O)NC(=O)c1ccc(Cl)c(Cl)c1", "note": "(stereo not given)", "outcome": "inactive"},
      {"smiles": "CC(=O)O[C@H](CC(=O)[O-])C[N+](C)(C)C", "outcome": "inactive"}
    ]}
  ]
}
